Bioassay records (PubChem)
A selection: hits, their analogues and other compounds. The true share with any hit is near 2.6%.
Cruzain inh Det = cruzain (T. cruzi) inhibition with detergent; P25779; purified cruzain, Z-FR-AMC fluorescence, 0.01% Triton; Potency, µM, inactives show max response, negative = inhibition, most hits filed as inhibitors; 0.43% of 200,000 active;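 also: plate controls were neutral wells for no effect and buffer without enzyme for full effect; nearly all actives have a fitted effect of over 40% in size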
Target sequence (P25779 123-467 limits assumed): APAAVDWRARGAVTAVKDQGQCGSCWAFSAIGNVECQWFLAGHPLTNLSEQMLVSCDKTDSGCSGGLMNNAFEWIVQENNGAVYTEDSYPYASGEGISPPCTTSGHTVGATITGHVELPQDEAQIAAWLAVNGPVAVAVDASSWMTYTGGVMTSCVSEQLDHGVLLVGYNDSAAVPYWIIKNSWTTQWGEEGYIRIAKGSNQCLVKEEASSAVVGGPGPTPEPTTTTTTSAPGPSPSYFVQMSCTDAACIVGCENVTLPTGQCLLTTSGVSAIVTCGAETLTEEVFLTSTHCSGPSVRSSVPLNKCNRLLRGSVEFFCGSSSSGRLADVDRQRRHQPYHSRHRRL
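Z-FR-AMC hydrolysis (2 uM substrate) by cruzain (1.5 nM) monitored kinetically at ex 360/em 450 nm after 15 min room-temperature compound exposure; 0.01% Triton X-100, pH 5.5, 5 mM DTT.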
Cruzain inh noDet = cruzain (T. cruzi) inhibition without detergent | 2.3% of 200,000 active | Potency, µM, for inactives: max response, negative = inhibition, most hits filed as inhibitors | P25779 | purified cruzain, Z-FR-AMC fluorescence, no detergent;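 also: plate controls were enzyme without inhibitor for no effect and buffer without enzyme for full effect; nearly all actives have a fitted effect of over 40% in size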
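Purified cruzain at 1.5 nM, pre-incubated 15 min with compound at room temperature in 100 mM sodium acetate pH 5.5, 5 mM DTT, 0.00005% Triton X-100. Reaction started with 2 uM Z-FR-AMC; AMC fluorescence increase over 60 s gives rate.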
Starred values were filed as active, the others as inactive; ? = inconclusive; / = no result given; ! = not active in a repeat. Calls follow the shape of the dose curve; as a rule, active = well fitted curve in the direction sought with a large enough effect; inconclusive = small, poorly fitted or top-dose-only effect, or another doubt; inactive = no such curve, though single readings can be large; an effect the other way counts as inactive or inconclusive. Potency is read from the fitted curve at half-maximal effect.

SMILES	Cruzain inh Det	Cruzain inh noDet
N#Cc1c(/N=C/c2ccccc2)oc(-c2ccccc2)c1-c1ccccc1	-8.0%	31.6µM*
COC(=O)c1c(NC(=O)C2SC(=NC3CCCCC3)C(C(N)=O)=C2N)sc2c1CCCC2 (configuration not stated)	-2.9%	7.94µM*
Cc1c2cnn(CC(=O)NC(C)C)c(=O)c2c(C)n1Cc1cccc(Cl)c1	-1.1%	20.2%
COC(=O)N1CCC2(CCCN(Cc3ccccc3)C2)CC1	-0.2%	0.1%
O=C(NCCCN1CCc2ccccc2C1)C1CCN(c2nnc(-n3cccc3)s2)CC1	25.1µM*	-24.1%
CCCCNc1nc2c(-c3cccc(C)c3)nnn2c2ccccc12	-0.7%	17.1%
CCOC(=O)c1c(C)[nH]c(C)c1S(=O)(=O)N(C)CC(=O)Nc1ccc(C)cc1C	2.2%	7.9%
Cc1cc(Cl)ccc1NC(=O)CCCn1nc(C)c2c(C)n(-c3ccccc3)nc2c1=O	1.4%	11.8%
Cc1ccc(-c2nc3ccccc3o2)cc1NC(=S)NC(=O)c1cccs1	-3.2%	?
Cc1cc([N+](=O)[O-])ccc1-c1ccc(C2Nc3ccccc3C(=O)N2O)o1 (configuration not stated)	-5.4%	20µM*
O=C1C(Nc2ccccc2)=C(N2CCCCC2)C(=O)c2ccccc21	-12.3%	-21.9%
CCCOc1ccccc1NC(=O)CC1Nc2ccccc2NC1=O (configuration not stated)	-4.0%	12.6µM*
Cc1ccn2c(Nc3ccc4c(c3)OCCO4)c(-c3ccc(C)o3)nc2c1	-14.7%	-8.5%
COc1ccc2c(c1)Cc1sc(NC(=O)c3ccccc3C)nc1-2	0.2%	1.9%
CCOC(=O)c1sc(NC(=O)c2ccccc2OC)nc1C	-5.8%	5.1%
O=C(NCc1ccc(Cl)cc1)C1CCN(S(=O)(=O)c2cc([N+](=O)[O-])ccc2Cl)CC1	-2.5%	1.0%
C#CCOCCOCCOCCNc1nc(N2CCN(C(=O)Cn3cc(CCCN=C(N)N)nn3)CC2)nc(N2CCN(C(=O)[C@H](C(C)C)n3cc(CCO)nn3)CC2)n1	0.1%	5.9%
COc1ccc(-n2c(=O)c(-c3cccs3)nc3cnc(OC)nc32)cc1	2.0%	-1.1%
COC(=O)c1sc2nc(SCc3cccc(Cl)c3)n(N)c(=O)c2c1C	-11.6%	?
Cc1cc(C)c2c(CC(=O)Nc3ccc(S(=O)(=O)Nc4nc(C)cc(C)n4)cc3)coc2c1	-10.1%	3.0%
O=C(Cn1c(=O)c2ccccc2n(CC(=O)Nc2ccccc2F)c1=O)NCCc1ccccc1	0.9%	-15.8%
Cc1ccc(Cn2c(=O)c3cccnc3n(CC(=O)Nc3cc(Cl)ccc3C)c2=O)cc1	0.4%	-6.5%
O=C(CN1C(=O)/C(=C\C=C\c2ccccc2)SC1=S)Nc1ccc(F)cc1	-6.9%	6.31µM*
CC12CC[C@@H]3c4ccc(OS(=O)(=O)O)cc4CC[C@H]3C1CCC2=O (some centres not stated)	-1.2%	-6.9%
COc1ccc(CC(=O)NCCS(=O)(=O)N2CCN(c3ccccc3F)CC2)cc1OC	-1.4%	1.3%
SMILES	Cruzain inh Det	Cruzain inh noDet
COc1ccc(-c2nnc(-c3cc4ccccc4oc3=O)o2)cc1	-0.7%	15.8µM*
C/C(=N\Nc1nc2ccccc2s1)c1cccs1	-11.0%	-23.5%
O=C(N/N=C/c1c(O)n(CCC2=CCCCC2)c(=S)[nH]c1=O)c1ccccc1	2.5%	-4.1%
O=C(CNC(=O)/C(=C\c1ccc(Br)cc1)NC(=O)c1ccccc1)OCc1ccccc1	10µM*	?
C=CCNc1sc(C(=O)c2ccc(Br)s2)c(N)c1C#N	-1.0%	15.8µM*
COc1ccc(S(=O)(=O)c2c(C(=O)c3ccc(C)c(C)c3)cnc3ccc(F)cc23)cc1	-2.9%	12.6µM*
CC1Cc2cc(-c3csc(NC(=O)Cc4ccccc4)n3)ccc2N1S(C)(=O)=O (configuration not stated)	5.8%	?
CCCC(=O)Nc1ccccc1C(=O)OCc1cc(=O)n2nc(C(C)C)sc2n1	4.2%	-13.5%
O=C(c1ccc2nc(-c3ccco3)c(-c3ccco3)nc2c1)N1CCN(c2ccccc2)CC1	?	-2.3%
O=C(N/N=C/c1ccc(Br)o1)c1ccc2c(c1)OCCO2	-6.3%	-12.4%
CCOc1ccc(NC(=O)Cn2c(=O)oc3cc(S(=O)(=O)NC4CCCC4)ccc32)cc1	-4.0%	-14.6%
CCN1CCc2nc(NC(=O)CC(c3ccccc3)c3ccccc3)sc2C1	0.1%	31.6µM*
Cc1ccc(Cn2c(SCc3ccc(C(=O)NCCc4ccccc4)cc3)nc3ccncc32)cc1	-11.0%	-17.9%
O=C(Nc1ccc2nc(-c3ccco3)c(-c3ccco3)nc2c1)NC1CC1	8.91µM*	2.51µM*
CCOc1cc(C(=O)O)cc(Cl)c1OCC#N	4.1%	1.9%
CCN(CC)c1ccc(C2Nc3cccc4cccc(c34)N2)c(O)c1	-8.9%	12.6µM*
O=S(=O)(Nc1nc2ccc(S(=O)(=O)N3CCCC3)cc2s1)c1ccc(F)cc1	-9.0%	15.8µM*
